# From PubChem
# Sampled rows, rich in hits. Any-hit rate of the full collection: about 3.4%.
# GPR151 activ: activators of human GPR151 | Q8TDV0 | PathHunter beta-arrestin GPR151 cells, luminescence | 650,000 compounds, 1% hits | activation, % at 11.2 µM; in the data active = activation above about 4.9%;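 note: 0% = median of compound wells and 100% = cells with positive control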
# Target sequence (Q8TDV0 whole entry, looked up): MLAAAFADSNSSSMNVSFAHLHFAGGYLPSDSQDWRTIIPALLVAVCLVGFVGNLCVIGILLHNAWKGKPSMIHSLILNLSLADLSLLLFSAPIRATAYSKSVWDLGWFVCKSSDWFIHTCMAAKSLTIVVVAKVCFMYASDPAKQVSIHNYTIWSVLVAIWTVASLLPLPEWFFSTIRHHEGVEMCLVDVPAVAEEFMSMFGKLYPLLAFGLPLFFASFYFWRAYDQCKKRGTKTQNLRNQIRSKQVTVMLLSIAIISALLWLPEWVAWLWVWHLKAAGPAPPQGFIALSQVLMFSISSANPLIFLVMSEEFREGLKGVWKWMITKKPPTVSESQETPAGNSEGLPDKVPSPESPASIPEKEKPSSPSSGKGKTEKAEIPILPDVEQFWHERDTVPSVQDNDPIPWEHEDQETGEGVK
# MITF primary: human MITF inhibition, primary screen. 650,000 compounds, 0.91% hits. AlphaScreen MITF homodimerization, bead proximity signal. inhibition, % at 2.6 µM. AID 1259374. O75030; in the data active = inhibition above about 50%;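 note: 0% = vehicle wells with protein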
# FBW7 act: human FBW7 E3 ligase activation, primary screen. AlphaScreen FBW7–phospho-cyclin E peptide binding, activator screen. normalized activity (activation), % at 26.1 µM. 650,000 compounds, 0.13% hits; in the data active = normalized activity above about 1.9%;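 note: purified mutant Fbw7 with reduced substrate affinity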
# TEAD-YAP block: TEAD-YAP interaction inhibition; HEK-TIYL cells, TEAD-Gal4/YAP UAS-luciferase luminescence; inhibition, % at 9.12 µM; 640,000 compounds, 1.4% hits; in the data active = inhibition above about 32%;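 note: 0% = median of test compound wells and 100% = reference inhibitor wells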
# MITF confirm: human MITF inhibition, confirmation; shares compounds with MITF primary; AlphaScreen MITF homodimerization, biotin/His-MITF beads; inhibition, % at 2.6 µM; 4,700 compounds, 16% hits;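 active = inhibition above a cutoff derived from the DMSO control wells, cut at about 28% in these data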;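 note: 0% = MITF dimer wells with DMSO only; inhibitors lower the bead chemiluminescence by keeping MITF from dimerizing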
# AS interf DR: AlphaScreen optical interference, dose response counter-screen. shares compounds with MITF primary. AlphaScreen optical interference counterscreen, cell-free. IC50, µM. 480 compounds, 6% hits. AID 1259373; call rule not given here
# AS interf ctr: AlphaScreen optical interference, counter-screen; inhibition, % at 2.6 µM; shares compounds with MITF primary; LysRS AlphaScreen counterscreen, signal interference, triplicate; 4,700 compounds, 7.6% hits; AID 1259376;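 active = inhibition above a cutoff derived from the DMSO control wells, cut at about 30% in these data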
# * = called active by the depositor; . = no result shown.
SMILES,GPR151 activ,MITF primary,FBW7 act,TEAD-YAP block,MITF confirm,AS interf ctr,others
CCCn1c2ccccc2c2nnc(SCC(N)=O)nc21,1,3,0,-9,.,.,
COc1cccc(N2CCN(CC(=O)Nc3ccc(C)cc3Br)CC2)c1,0,7,0,18,.,.,
CC(Cc1cccnc1)NC(=O)c1ccc(OC2CCN(Cc3ccccn3)CC2)cc1 (stereo unspecified),1,3,0,1,.,.,
CC(C)(C)c1csc2ncc(C(=O)NC3CCC3)c(=O)n12,0,9,0,-4,.,.,
Cc1ccc(CSc2nc3c(sc(=S)n3-c3ccccc3C)c3nc4ccccc4n23)c(C)c1,2,-7,0,31,.,.,
COCCn1nnnc1C(c1ccc(F)cc1)N1CCC(O)CC1 (stereo unspecified),0,-25,0,-2,.,.,
COc1cccc(CN2CCN(C(=O)c3cccnc3)CC2)c1OC,-1,77*,0,0,9,11,
COCCN1C(=O)CC(C(=O)OC)C12CCN(C(=O)COc1ccccc1Cl)CC2 (stereo unspecified),0,-3,0,-1,.,.,
Cc1nc(N2CCN(c3ccccn3)CC2)c2c(C)c(C(=O)N3CCCCC3C)sc2n1 (stereo unspecified),-1,-9,0,4,.,.,
COc1ccccc1/C=C(\NC(=O)c1ccc(OC)c(OC)c1)C(=O)Nc1ccc2ccccc2c1,0,0,0,-3,.,.,
CCOc1ccc(OCCN2CCOCC2)cc1,1,76*,0,-18,10,15,
Cc1nc(NCCCn2ccnc2)cc(-c2cccc(C(F)(F)F)c2)n1,-1,61*,-1,-44,-4,18,
CCNC(=O)NCC12CC3CC(CC(C3)C1)C2,-1,5,0,-18,.,.,
CC[C@H](C)[C@@H]1NC(=O)[C@H]2CN(C(=O)Nc3cccc(F)c3)CCN2C1=O,0,58*,0,6,75*,4,AS interf DR=>6.5
Cc1cc(-c2cn[nH]c2C2CCN(Cc3ccccn3)CC2)on1,1,-4,0,-2,.,.,
Cc1ccc(S(=O)(=O)c2cnc(C)nc2-c2cccnc2)cc1,-1,-7,0,-14,.,.,
O=C(CNCc1ccco1)NCc1ccc2c(c1)OCO2,0,67*,0,1,10,21,
O=C(Nc1cccc(N2CCC(NCc3cccc(-n4cccn4)c3)CC2)c1)C1CC1,-1,-2,0,10,.,.,
Cc1cc(Cl)ccc1N(CC(=O)NCC1CCCO1)S(=O)(=O)c1ccccc1 (stereo unspecified),-1,73*,1,14,4,9,
CC1Oc2cc(Cl)ccc2N(Cc2ccccc2)C1=O (stereo unspecified),-1,2,0,-1,.,.,
CN(Cc1ccccc1)Cc1cc(-c2ncccn2)ccc1O,1,-4,0,1,.,.,
N#C/C(=C/c1ccco1)c1cccc(F)c1,1,68*,1,2,30*,17,AS interf DR=>6.5
O=C(Nc1cc(C(F)(F)F)ccc1Cl)c1nn2c(C(F)(F)F)cc(-c3ccccc3)nc2c1Cl,-1,65*,0,-1,-1,-1,
C=CCNC(=O)C(=O)Nc1ccc(OC)cc1,-1,16,0,-31,.,.,
O=P(OCCN1CCOCC1)(c1ccccc1)c1ccccc1,2,57*,0,-1,6,11,
SMILES,GPR151 activ,MITF primary,FBW7 act,TEAD-YAP block,MITF confirm,AS interf ctr,others
CCC(C)NC(=O)CCc1c(C)nc2cc(-c3cccc(F)c3)nn2c1C (stereo unspecified),1,6,0,6,.,.,
CC(C)(C)n1ncc2c(=O)n(Cc3cccc(Cl)c3)cnc21,1,62*,0,-12,11,13,
COC(=O)C1=CN(CC23CC4CC(CC(C4)C2)C3)C=C(C(=O)OC)C1c1ccc(F)cc1,0,65*,0,-3,-2,-2,
C=CCNCCOCCOc1cc(C)cc(C(C)C)c1,2,64*,0,0,11,19,
CCc1ccc(CN2CCN(C(=O)CC(C)C)CC2)cc1,0,58*,0,5,1,9,
Cc1cc(OCCCN2CCN(C)CC2)cc(C(C)C)c1,0,70*,0,-1,11,23,
CCCCCCC(=O)NN1C(=O)c2ccc3c4c(ccc(c24)C1=O)CC3,0,4,0,-1,.,.,
Cc1cc(OCCn2ccnc2)cc(C(C)C)c1,0,57*,0,-5,5,-1,
COc1cc(CN2CCC(N3CCCCC3)CC2)cc(OC)c1OC,1,1,0,-7,.,.,
COc1ccc(/C=C(/C#N)C(=O)Nc2cccc(C)c2)c(C)c1,4,13,0,-8,.,.,
Cc1nc2c3ccccc3nc(SCC(=O)Nc3ccc(Br)cc3)n2n1,0,5,0,4,.,.,
CSc1ccc2nc(N3CCN(C(=O)CN(C)S(C)(=O)=O)CC3)sc2c1,0,-2,0,-24,.,.,
CN(C)/C=C/C=C/C(=O)c1cccc(C(=O)/C=C/C=C/N(C)C)c1O,1,56*,0,-8,79*,-11,AS interf DR=>6.5
CCOCC(=O)Nc1ccc(-c2cn3nc(OC)ccc3n2)cc1,-3,9,0,4,.,.,
CCN(CC)CCNC(=O)C1c2ccccc2C(=O)N(Cc2ccc(F)cc2)C1c1ccc(OC)cc1 (stereo unspecified),1,-3,0,4,.,.,
CC1CC(C)CN(c2ncnc3c2cnn3-c2ccccc2)C1 (stereo unspecified),2,8,0,-56,.,.,
c1ccc(-c2nc(NCCCn3ccnc3)cc(-c3cccnc3)n2)cc1,0,54*,-1,11,34*,44*,
CCOC(=O)C1=C(C)N(CC(C)C)C(=O)/C1=C\c1ccc(C)cc1,0,6,0,-2,.,.,
O=C(CSc1nnc(-c2cccc(Cl)c2)o1)Nc1ccccc1,-2,82*,0,-40,4,15,
CN(C)CCN(C(=O)OCc1ccccc1)c1cc(-c2cn[nH]c2)ccc1NC(=O)OCc1ccccc1,1,58*,1,-1,56*,-12,AS interf DR=>6.5
COc1ccc(CNC(=O)N2CCC(Cn3cnc4ccccc43)CC2)cc1,0,58*,0,5,8,17,
Cc1cc(OCCN2CCOCC2)ccc1[N+](=O)[O-],-3,60*,1,-22,8,14,
CNC(=O)C(=O)Nc1cccc(C)c1C,1,5,0,-9,.,.,
CCOC(=O)c1sc2nc(SCC(=O)c3ccccc3)n(Cc3cccs3)c(=O)c2c1C,0,-15,0,-1,.,.,
COc1ccc(CN2CCN(CCOCCOc3ccccc3)CC2)c(OC)c1OC,0,75*,-1,6,-12,-3,
Cc1ccc2nc(NS(=O)(=O)c3ccc(O)c(C(=O)O)c3)sc2c1,-3,65*,0,10,26,13,
C=CCc1cc(OC)ccc1OCCN(C)C,2,63*,0,13,3,10,
COc1ccc(C(=O)Cn2ccsc2=N)cc1,-2,-5,0,-52,.,.,
